The source of these data is PubChem BioAssay (NCI).

Among the test systems are HCT-15 colon; HT29 colon; SNB-75 CNS; SNB-19 CNS; U251 CNS; SK-MEL-5 melanoma; UACC-62 melanoma; LOX IMVI melanoma; SK-MEL-28 melanoma; SK-MEL-2 melanoma; SN12C renal; UO-31 renal; TK-10 renal; ACHN renal; CAKI-1 renal; A498 renal; CCRF-CEM leukemia; MOLT-4 leukemia; EKVX NSCLC; PC-3 prostate.
Experiment in all cases: NCI-60 one-dose screen, 48 h (100 = growth as untreated, 0 = no growth, -100 = all killed)
Settings in all cases: 10 µM unless noted

Compounds without any hit were thinned out: in the full panel of roughly 83,000, 20% have a hit.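 Note: values are percent growth. 100 is the growth of untreated cells, values between 100 and 0 indicate rising inhibition; between -100 and 0 indicates cell death.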 A number with no mark means an inactive call. The source made the active and inactive calls. Rule for the calls: active = growth percent below 10; inactive = the rest.

Take `COc1cc2oc(-c3cccc(N)c3)cc(=O)c2c(OC)c1OC`: the growth in the assay with HCT-15 colon is 101%; with HT29 colon it was 109%; with SNB-75 CNS, 97.8%; in the assay on SNB-19 CNS, 97.8%; with U251 CNS it was 103%; in the assay on SK-MEL-5 melanoma, 98.8%. The growth was 93.5% in the assay with UACC-62 melanoma; 111% with LOX IMVI melanoma; 108% in the assay with SK-MEL-28 melanoma; 102% with SK-MEL-2 melanoma; 96.6% with SN12C renal; 80.6% in the assay with UO-31 renal. Moreover, the growth in the assay with TK-10 renal is 96.9%; with ACHN renal, 103%; with CAKI-1 renal, 83.5%; in the assay on A498 renal it was 101%; in the assay on CCRF-CEM leukemia, 102%; in the assay on MOLT-4 leukemia, 106%.

Take `COc1cc2nc(Cl)nc(Nc3cccc(C4=Nc5c(N)nc(N)nc5NC(c5ccc(Br)cc5)C4)c3)c2cc1OC` (centres undefined): the growth in the assay on HCT-15 colon is 7.34% (active); in the assay with HT29 colon, 19.8%; in the assay on SNB-75 CNS, 84.3%; in the assay on SNB-19 CNS, 28.7%; in the assay with U251 CNS, -46.5% (active); with SK-MEL-5 melanoma, 75.5%. For the same molecule, the growth is 107% in the assay with UACC-62 melanoma; 27.6% in the assay on LOX IMVI melanoma; 99.1% with SK-MEL-28 melanoma; 94.2% in the assay with SK-MEL-2 melanoma; 97.1% with EKVX NSCLC; 92.9% in the assay on UO-31 renal. The growth is 114% with TK-10 renal; 101% with ACHN renal; 90.3% in the assay on CAKI-1 renal; 90.6% in the assay on A498 renal; 10.9% in the assay on CCRF-CEM leukemia.

Consider `Cc1ccc(NC(=O)N[C@@H](Cc2cc(F)cc(F)c2)C(=O)NC2C(=O)N3C[C@H](O)C[C@H]3C(=O)N3CCCC[C@H]3C(=O)N[C@@H](CO)C(=O)N3C[C@H](C)C[C@H]3C(=O)O[C@H]2C)c(F)c1` (some centres undefined), for which the growth in the assay on HCT-15 colon is 106%; in the assay with HT29 colon, 42.8%; with SNB-75 CNS, 27.4%; in the assay with SNB-19 CNS, 27.1%; in the assay on U251 CNS, 29.3%; in the assay on SK-MEL-5 melanoma, 21.5%. The growth was 30.9% with UACC-62 melanoma; 28.1% in the assay on LOX IMVI melanoma; 47.4% with SK-MEL-28 melanoma; 40.7% in the assay with EKVX NSCLC; 22% with SN12C renal; 90.7% in the assay with UO-31 renal. In addition, the growth in the assay with TK-10 renal is 107%; in the assay with ACHN renal it was 107%; in the assay on CAKI-1 renal it was 82.9%; with CCRF-CEM leukemia, 35.1%.

As for `C[C@H](CCC(=O)NCc1ccc(C(=O)Nc2ccccc2N)cc1)[C@H]1CC[C@H]2[C@@H]3[C@@H](O)C[C@@H]4C[C@H](O)CC[C@]4(C)[C@H]3CC[C@]12C`, the growth was 88.3% with HCT-15 colon; 48.1% in the assay with HT29 colon; 91.5% with SNB-75 CNS; 73.1% with SNB-19 CNS; 42.4% in the assay on PC-3 prostate; 63.3% in the assay on SK-MEL-5 melanoma. The growth in the assay on UACC-62 melanoma is 36.7%; in the assay on LOX IMVI melanoma, 59.6%; with SK-MEL-28 melanoma, 63.6%; in the assay on SK-MEL-2 melanoma it was 68.8%; in the assay with EKVX NSCLC, 69.4%; with SN12C renal it was 69.5%. The growth in the assay with UO-31 renal was 56.7%; in the assay with TK-10 renal it was 54.8%; in the assay with ACHN renal it was 92.9%; in the assay on CAKI-1 renal it was 58.4%; with A498 renal, 59.5%; in the assay with CCRF-CEM leukemia, 7.16% (active). Also, the growth in the assay on MOLT-4 leukemia is 10.7%.

Regarding `O=C1[C@H]2Cc3c([nH]c4ccccc34)[C@@H](c3c(Cl)cccc3Cl)N2C(=O)CN1C1CCN(CC2CCCCC2)CC1`, the growth in the assay on HCT-15 colon was 29.5%; in the assay with HT29 colon it was 20.5%; in the assay with SNB-75 CNS it was 100%; in the assay on SNB-19 CNS, 94.6%; in the assay with U251 CNS it was 89.1%; in the assay with SK-MEL-5 melanoma it was 83.7%. The growth is 94.3% in the assay with UACC-62 melanoma; -59.9% (active) in the assay with LOX IMVI melanoma; 99.3% in the assay with SK-MEL-28 melanoma; 111% in the assay on SK-MEL-2 melanoma; 88.2% with EKVX NSCLC; 87.8% in the assay on SN12C renal. The growth in the assay on UO-31 renal is 62.6%; with TK-10 renal it was 142%; with ACHN renal, 84.1%; with CAKI-1 renal, 81.9%; with A498 renal, 87.2%; in the assay with CCRF-CEM leukemia, 47.2%. In the assay with MOLT-4 leukemia, the growth is 54.6%.

With `O=S(=O)(NCCCNc1nccc(-c2[nH]c(-c3ccccc3)nc2-c2ccc(Cl)c(O)c2)n1)c1ccc(Br)cc1`, the growth with HCT-15 colon was 13.9%; in the assay with HT29 colon it was 39.7%; in the assay on SNB-75 CNS, 73.6%; with SNB-19 CNS, 49%; with U251 CNS, 30.7%; with SK-MEL-5 melanoma, 0.46% (active). The growth in the assay with UACC-62 melanoma was 13.2%; in the assay with LOX IMVI melanoma, 21.6%; in the assay with SK-MEL-2 melanoma, -22.4% (active); with EKVX NSCLC, 44.2%; in the assay on SN12C renal, 37.5%; in the assay on UO-31 renal, 36.8%. Besides, the growth in the assay with TK-10 renal was 66.6%; with ACHN renal, 24.2%; with CAKI-1 renal, 33.6%; in the assay with CCRF-CEM leukemia, 21.5%; in the assay on MOLT-4 leukemia, 22.8%.

`COc1ccccc1N1CCN(C2=CC(=O)C(C)=C(C)C2=O)CC1`: the growth in the assay with HCT-15 colon was 100%; in the assay on HT29 colon, 104%; in the assay with SNB-75 CNS, 102%; in the assay on SNB-19 CNS it was 104%; with U251 CNS, 98.1%; with SK-MEL-5 melanoma it was 99.4%. Further, the growth in the assay on UACC-62 melanoma was 99.5%; in the assay with LOX IMVI melanoma it was 94.8%; with SK-MEL-28 melanoma, 119%; in the assay with SK-MEL-2 melanoma, 101%; in the assay with EKVX NSCLC, 101%; with SN12C renal, 104%. In addition, the growth in the assay with UO-31 renal is 93.7%; in the assay on TK-10 renal, 116%; in the assay with ACHN renal, 110%; with CAKI-1 renal, 104%; in the assay on A498 renal, 86.3%; in the assay with CCRF-CEM leukemia, 101%. The growth in the assay on MOLT-4 leukemia is 93.3%.

For `CCc1cccc2c3c(sc12)C(c1ccc(Cl)cc1)C(C#N)=C(/N=C/c1ccc(Cl)cc1)O3` (centres undefined), the growth with HCT-15 colon was 25%; in the assay on HT29 colon, 7.88% (active); in the assay with SNB-75 CNS, -13.9% (active); in the assay on SNB-19 CNS, 20.1%; with U251 CNS, 20.5%; in the assay with SK-MEL-5 melanoma, 14.5%. The growth with UACC-62 melanoma is 10.7%; with LOX IMVI melanoma, 26.5%; in the assay on SK-MEL-28 melanoma, 56.7%; in the assay on EKVX NSCLC, 45.8%; with SN12C renal, 33.9%; with UO-31 renal it was 39.9%. The growth is 56.4% with TK-10 renal; 41.7% in the assay on ACHN renal; 37.5% in the assay with CAKI-1 renal; 13% with CCRF-CEM leukemia; 30.2% with MOLT-4 leukemia.

With `Cc1ccc(CSc2nc(-c3ccc(Cl)cc3)c(C#N)c(N3CCOCC3)n2)cc1`, the growth with HCT-15 colon was 95.9%; with HT29 colon, 91.2%; with SNB-75 CNS, 108%; with SNB-19 CNS it was 95.4%; in the assay with U251 CNS, 96.7%; in the assay with SK-MEL-5 melanoma, 96.5%. Further, the growth is 73.1% with UACC-62 melanoma; 96.6% with LOX IMVI melanoma; 93.8% in the assay on SK-MEL-28 melanoma; 95.1% in the assay on EKVX NSCLC; 98.1% in the assay on SN12C renal; 86.1% in the assay on UO-31 renal. Besides, the growth in the assay on TK-10 renal is 105%; with ACHN renal, 98.9%; in the assay with CAKI-1 renal, 76.4%; with CCRF-CEM leukemia, 1.17% (active); in the assay with MOLT-4 leukemia it was 85%.
